20 compounds from PubChem BioAssay can be followed below.

Experiment [1] in a line: antimalarial activity against Dd2 strain (AID 2302;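 active = growth inhibition above 50% at the single 2 µM test dose, taken to imply half-maximal potency below 2 µM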;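 note: 0% = DMSO untreated growth and 100% = chloroquine plus artemisinin killed control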). As to conditions: P. falciparum Dd2 in RBCs, LDH growth readout, 72 h; at 2 µM; active compounds read high.
Experiment [2] in a line: human hepatoma cell viability loss – ATP luminescence, cytotoxicity control for P. falciparum antimalarial project, primary screen (AID 2303;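 active = inhibition above 50%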;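 note: 0% = DMSO wells and 100% = digitonin-killed cells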). As to conditions: HepG2 viability, 24-48 h, at 10 µM, active compounds read high.
In experiment [3] the target is L-lactate dehydrogenase (Plasmodium falciparum (isolate CDC / Honduras)) (UniProt Q27743). Kind of experiment: PfLDH activity inhibition – cell lysate, 3D7 strain, counter-screen for P. falciparum growth inhibition project (AID 2304).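 Note: 0% = vehicle and 100% = reference inhibitor.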 To be noted: P. falciparum 3D7 crude extract, LDH APAD/NBT absorbance; at 2 µM; active compounds read high.
The nature of experiment [4]: inhibition of 3D7 malaria parasite growth – strain 3D7 (AID 2306).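 Note: 0% = DMSO wells and 100% = chloroquine plus artemisinin control wells.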 As to conditions: P. falciparum 3D7 erythrocytic growth, LDH absorbance, 72 h; at 2 µM; active compounds read high.
Experiment [5] addresses Calcium-dependent protein kinase 1 (Plasmodium falciparum (isolate 3D7)) (UniProt P62344). Kind of experiment: PfCDPK1 kinase inhibitors, biochemical, TCAMS library (AID 1159585; cut-off not given, nearly all actives have IC50 up to about 0.98 µM;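 note: inhibitors leave more ATP so luminescence rises with inhibition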). As to conditions: recombinant PfCDPK1, Kinase-Glo ATP depletion luminescence. For orientation: Kinase-Glo measures the ATP left after a reaction by luminescence.
Experiment [6] deals with Plasmodium falciparum protein kinase 6 (PK6, PF3D7_1337100) (UniProt Q8IDW1). As to the kind of experiment: PfPK6 kinase inhibitors, biochemical, TCAMS library (AID 1159586). As to conditions: recombinant PfPK6, Kinase-Glo ATP depletion luminescence.
The target of experiment [7] is Protein kinase 7 (PK7), Plasmodium falciparum 3D7 (PF3D7_0213400) (UniProt Q7YTF7). Kind of experiment: inhibition of Plasmodium PK7 catalytic activity – biochemical, TCAMS antimalarial set, Kinase-Glo luminescence (AID 1159587). As to conditions: recombinant PfPK7, Kinase-Glo ATP depletion luminescence.
The target in experiment [8] is Calcium-dependent protein kinase 4 (Plasmodium falciparum (isolate 3D7)) (UniProt Q8IBS5). Kind of experiment: PfCDPK4 kinase inhibitors, biochemical, TCAMS library (AID 1159588; cut-off not given, nearly all actives have IC50 up to about 0.91 µM). To be noted: recombinant PfCDPK4, Kinase-Glo ATP depletion luminescence.

Each structure is given as a SMILES string. A number with no mark means an inactive call. For some of these results: Measured potencies and affinities stand elsewhere. Active and inactive are the calls of the source. Unless noted, the rule behind the calls is not given here.

Sequence of Protein kinase 7 (PK7), Plasmodium falciparum 3D7 (PF3D7_0213400) (Q7YTF7 1-343): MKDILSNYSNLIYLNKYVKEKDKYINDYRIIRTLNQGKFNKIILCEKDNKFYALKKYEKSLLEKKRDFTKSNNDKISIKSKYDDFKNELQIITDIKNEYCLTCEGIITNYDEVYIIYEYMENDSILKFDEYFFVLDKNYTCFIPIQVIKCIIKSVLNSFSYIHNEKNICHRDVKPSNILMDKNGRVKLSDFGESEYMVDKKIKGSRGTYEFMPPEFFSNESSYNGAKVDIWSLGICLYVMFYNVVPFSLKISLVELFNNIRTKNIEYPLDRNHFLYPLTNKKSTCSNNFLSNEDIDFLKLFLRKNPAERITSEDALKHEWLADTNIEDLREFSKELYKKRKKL
Sequence of Calcium-dependent protein kinase 1 (Plasmodium falciparum (isolate 3D7)) (P62344 whole entry, looked up): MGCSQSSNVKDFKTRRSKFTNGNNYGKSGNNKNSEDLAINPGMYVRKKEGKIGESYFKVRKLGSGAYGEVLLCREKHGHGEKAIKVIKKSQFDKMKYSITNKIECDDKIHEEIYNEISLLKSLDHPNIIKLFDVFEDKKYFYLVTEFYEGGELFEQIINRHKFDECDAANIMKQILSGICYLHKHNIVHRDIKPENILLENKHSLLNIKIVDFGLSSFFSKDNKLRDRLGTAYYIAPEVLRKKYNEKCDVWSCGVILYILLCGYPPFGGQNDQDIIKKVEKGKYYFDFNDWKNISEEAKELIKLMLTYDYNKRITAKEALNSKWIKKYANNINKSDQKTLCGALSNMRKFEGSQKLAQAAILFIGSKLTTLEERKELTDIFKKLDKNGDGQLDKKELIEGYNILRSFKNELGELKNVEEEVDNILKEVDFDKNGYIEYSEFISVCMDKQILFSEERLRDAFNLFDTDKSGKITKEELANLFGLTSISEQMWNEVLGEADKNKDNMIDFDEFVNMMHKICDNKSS
Sequence of L-lactate dehydrogenase (Plasmodium falciparum (isolate CDC / Honduras)) (Q27743 whole entry, looked up): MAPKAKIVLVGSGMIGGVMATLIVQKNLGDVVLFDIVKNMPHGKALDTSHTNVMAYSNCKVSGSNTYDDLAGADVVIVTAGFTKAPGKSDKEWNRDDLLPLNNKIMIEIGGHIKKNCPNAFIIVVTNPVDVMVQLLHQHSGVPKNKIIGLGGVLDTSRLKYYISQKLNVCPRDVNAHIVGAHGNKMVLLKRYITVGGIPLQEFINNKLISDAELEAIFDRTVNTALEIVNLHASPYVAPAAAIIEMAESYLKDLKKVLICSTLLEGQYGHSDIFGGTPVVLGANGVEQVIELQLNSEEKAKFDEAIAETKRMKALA
Sequence of Calcium-dependent protein kinase 4 (Plasmodium falciparum (isolate 3D7)) (Q8IBS5 whole entry, looked up): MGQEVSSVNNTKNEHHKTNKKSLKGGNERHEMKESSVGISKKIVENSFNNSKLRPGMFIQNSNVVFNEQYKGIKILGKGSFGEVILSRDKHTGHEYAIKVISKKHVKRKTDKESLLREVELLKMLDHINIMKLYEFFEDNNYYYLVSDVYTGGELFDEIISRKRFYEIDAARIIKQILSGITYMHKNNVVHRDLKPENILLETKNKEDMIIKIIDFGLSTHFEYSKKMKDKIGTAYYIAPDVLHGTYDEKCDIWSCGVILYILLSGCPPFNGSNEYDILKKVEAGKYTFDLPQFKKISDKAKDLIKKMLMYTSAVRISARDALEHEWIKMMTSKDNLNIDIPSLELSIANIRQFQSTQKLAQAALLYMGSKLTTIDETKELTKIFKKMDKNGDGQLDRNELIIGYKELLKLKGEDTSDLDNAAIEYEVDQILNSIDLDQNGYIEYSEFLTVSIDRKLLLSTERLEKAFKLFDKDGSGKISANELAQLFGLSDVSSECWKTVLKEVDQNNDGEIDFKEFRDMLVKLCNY
Sequence of Plasmodium falciparum protein kinase 6 (PK6, PF3D7_1337100) (Q8IDW1 1-305): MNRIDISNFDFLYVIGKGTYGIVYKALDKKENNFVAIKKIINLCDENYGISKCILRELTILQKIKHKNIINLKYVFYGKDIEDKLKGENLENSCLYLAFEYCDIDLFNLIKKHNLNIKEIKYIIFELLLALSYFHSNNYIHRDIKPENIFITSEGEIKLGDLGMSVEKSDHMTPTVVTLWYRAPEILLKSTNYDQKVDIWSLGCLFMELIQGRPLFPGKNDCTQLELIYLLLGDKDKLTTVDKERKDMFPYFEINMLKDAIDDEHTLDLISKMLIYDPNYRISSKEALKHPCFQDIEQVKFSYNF

As usually defined, the inhibition is the change of the read-out against control, counted positive when it falls. For `N=C(N)c1ccc(NCc2cccc(C(=O)O)c2)cc1`, the growth inhibition was 79% (active) in experiment [1] and 84% (active) in experiment [4]. The inhibition in experiment [2] was 7%; in experiment [3], -2%. Moreover, the result in experiment [5], in experiment [6], in experiment [7] and in experiment [8] was inactive.
For `CCN1CCN(CCCNc2c3ccccc3nc3ccccc23)CC1`, the growth inhibition in experiment [1] was 3%; in experiment [4] it was 100% (active). For the same compound, the inhibition in experiment [2] was 44%; in experiment [3], -1%. Moreover, the outcome in experiment [5], in experiment [6], in experiment [7] and in experiment [8] was inactive.
Regarding `Cn1cc(CN2CCC(OC(c3ccccc3)c3ccc(Cl)cc3)CC2)cn1` (stereo not given), the growth inhibition in experiment [1] is 61% (active); in experiment [4], 94% (active). For the same compound, the inhibition in experiment [2] is 39%; in experiment [3] it was 5%. The result in experiment [5], in experiment [6], in experiment [7] and in experiment [8] was inactive.
Consider `COc1ccc2nccc([C@@H](O)CN3CCC(NCc4cc5ccc(Cl)cc5[nH]4)CC3)c2c1`, for which the growth inhibition in experiment [1] was 61% (active); in experiment [4], 99% (active). For the same compound, the inhibition in experiment [2] is 30%; in experiment [3], 4%. For the same compound, the outcome in experiment [5], in experiment [6], in experiment [7] and in experiment [8] was inactive.
As to `c1cc(-c2ccc(CNCCCN3CCOCC3)cc2)cc(-c2nc3ccccc3[nH]2)c1`, the figures for the growth inhibition in experiment [1] and in experiment [4] were -1% and 100% (active), respectively. Also, the inhibition in experiment [2] was 26%; in experiment [3], -2%. In addition, the result in experiment [5], in experiment [6], in experiment [7] and in experiment [8] was inactive.
Take `c1ccc2c(Nc3ccc(Oc4ccc(Nc5c6ccccc6nc6ccccc56)cc4)cc3)c3ccccc3nc2c1`: the results for the growth inhibition in experiment [1] and in experiment [4] were 99% (active) and 101% (active), respectively. In addition, the inhibition is 21% in experiment [2] and -2% in experiment [3]. Further, the result in experiment [5], in experiment [6], in experiment [7] and in experiment [8] was inactive.
Regarding `Cc1cc(C(=O)Nc2ccc3c(c2)CCN3C2CCN(Cc3cccc(F)c3F)C2)no1` (stereo not given), the figures for the growth inhibition in experiment [1] and in experiment [4] were 94% (active) and 95% (active), respectively. For the same compound, the inhibition in experiment [2] is 0%; in experiment [3], -4%. Also, the outcome in experiment [5], in experiment [6], in experiment [7] and in experiment [8] was inactive.
`Cc1[nH]c(C)c(-c2ccc(/C=C/c3ccccn3)cc2)c(=O)c1Cl`: the growth inhibition was 96% (active) in experiment [1] and 97% (active) in experiment [4]. The values for the inhibition in experiment [2] and in experiment [3] were -9% and -2%, respectively. Besides, the result in experiment [5], in experiment [6], in experiment [7] and in experiment [8] was inactive.
For `CCOCc1cnc(C)nc1CNC(=O)c1c(C)[nH]c2ccc(C)cc12`, the figures for the growth inhibition in experiment [1] and in experiment [4] were 65% (active) and 84% (active), respectively. Moreover, the figures for the inhibition in experiment [2] and in experiment [3] were 8% and 3%, respectively. Besides, the result in experiment [5], in experiment [6], in experiment [7] and in experiment [8] was inactive.
`COc1ccc(-c2ccc(NC(=O)c3cccc(F)c3)cc2)cc1CNC(C)C`: the growth inhibition in experiment [1] was 14%; in experiment [4], 97% (active). In addition, the figures for the inhibition in experiment [2] and in experiment [3] were 17% and -2%, respectively. The outcome in experiment [5], in experiment [6], in experiment [7] and in experiment [8] was inactive.
For `CC1(C)CN(CCC2CCC(NC(=O)/C=C/c3ccccc3F)CC2)Cc2ccc(C#N)cc21` (stereo not given), the growth inhibition in experiment [1] was 82% (active); in experiment [4] it was 89% (active). The figures for the inhibition in experiment [2] and in experiment [3] were -1% and -3%, respectively. For the same compound, the result in experiment [5], in experiment [6], in experiment [7] and in experiment [8] was inactive.
Turning to `CC(C)(C)N1CCC(N(Cc2ccc(-c3ccc(C(F)(F)F)cc3)cc2)C(=O)Cn2c(CCc3cccc(F)c3F)nc(=O)c3cccnc32)CC1`, the results for the growth inhibition in experiment [1] and in experiment [4] were 53% (active) and 100% (active), respectively. For the same compound, the inhibition in experiment [2] is 94% (active); in experiment [3], 3%. The result in experiment [5], in experiment [6], in experiment [7] and in experiment [8] was inactive.
On to `CNCCNCc1ccc(-c2ccc(-c3nc4ccc(F)cc4[nH]3)cc2)cc1`, for which the growth inhibition in experiment [1] was 97% (active); in experiment [4] it was 98% (active). Further, the values for the inhibition in experiment [2] and in experiment [3] were 30% and 4%, respectively. Also, the result in experiment [5], in experiment [6], in experiment [7] and in experiment [8] was inactive.
Turning to `COc1cc2nc(N3CCC(CNC(=O)c4ccc(-c5ccc(C(=O)N(C)C)cc5)cc4)CC3)nc(N)c2cc1OC`, the results for the growth inhibition in experiment [1] and in experiment [4] were 89% (active) and 101% (active), respectively. In addition, the inhibition in experiment [2] is 20%; in experiment [3], 0%. The result in experiment [5], in experiment [6], in experiment [7] and in experiment [8] was inactive.
Regarding `O=C(Nc1ccc(Cl)cc1)Nc1ccc(OCC(O)CN2CCCCC2)cc1` (stereo not given), the growth inhibition is 13% in experiment [1] and 83% (active) in experiment [4]. Besides, the inhibition was 18% in experiment [2] and -1% in experiment [3]. In addition, the outcome in experiment [5], in experiment [6], in experiment [7] and in experiment [8] was inactive.
With `Nc1cccc(CNCc2cccc(-c3ccc(-c4nc5ccc(C(F)(F)F)cc5[nH]4)cc3)c2)c1`, the growth inhibition in experiment [1] was 98% (active); in experiment [4] it was 101% (active). In addition, the results for the inhibition in experiment [2] and in experiment [3] were 6% and 1%, respectively. Also, the result in experiment [5], in experiment [6], in experiment [7] and in experiment [8] was inactive.
For `O=S(=O)(c1cc(Cl)ccc1Cl)N1CCCCC(c2ccc(C(F)(F)F)cc2)=N1`, the growth inhibition in experiment [1] is 68% (active); in experiment [4] it was 87% (active). Further, the results for the inhibition in experiment [2] and in experiment [3] were 15% and -1%, respectively. Besides, the result in experiment [5], in experiment [6], in experiment [7] and in experiment [8] was inactive.
`CCN(CCCN1CCCCC1)c1cc(C)nc(Nc2ccc(OC)cc2)n1`: the growth inhibition is 24% in experiment [1] and 100% (active) in experiment [4]. Besides, the inhibition in experiment [2] was 23%; in experiment [3] it was -6%. Further, the result in experiment [5], in experiment [6], in experiment [7] and in experiment [8] was inactive.
As to `CCN(CCCN1CCCCC1)c1cc(C)nc(Nc2ccc(C)c(Br)c2)n1`, the growth inhibition in experiment [1] was 98% (active); in experiment [4], 102% (active). For the same compound, the results for the inhibition in experiment [2] and in experiment [3] were 42% and -8%, respectively. The outcome in experiment [5], in experiment [6], in experiment [7] and in experiment [8] was inactive.
With `CCc1c(C)nc(-n2nc(C)cc2NC(=O)CC(c2ccccc2)c2ccccc2)[nH]c1=O`, the growth inhibition in experiment [1] is 98% (active); in experiment [4] it was 97% (active). Also, the inhibition in experiment [2] is 41%; in experiment [3], -3%. Besides, the outcome in experiment [5], in experiment [6], in experiment [7] and in experiment [8] was inactive.
